From ChEMBL document CHEMBL1961873, “Compounds: GSK PKIS; Assays: Nanosyn kinase panel” (2012) come the findings set out here.

The target of assay [1] is 5'-AMP-activated protein kinase catalytic subunit alpha-2 (Homo sapiens) (UniProt P54646). The settings on record: at 1 µM.
Assay [2] concerns the target T1, NUAK family SNF1-like kinase 1 (Homo sapiens) (UniProt O60285).
T1 sequence (whole entry): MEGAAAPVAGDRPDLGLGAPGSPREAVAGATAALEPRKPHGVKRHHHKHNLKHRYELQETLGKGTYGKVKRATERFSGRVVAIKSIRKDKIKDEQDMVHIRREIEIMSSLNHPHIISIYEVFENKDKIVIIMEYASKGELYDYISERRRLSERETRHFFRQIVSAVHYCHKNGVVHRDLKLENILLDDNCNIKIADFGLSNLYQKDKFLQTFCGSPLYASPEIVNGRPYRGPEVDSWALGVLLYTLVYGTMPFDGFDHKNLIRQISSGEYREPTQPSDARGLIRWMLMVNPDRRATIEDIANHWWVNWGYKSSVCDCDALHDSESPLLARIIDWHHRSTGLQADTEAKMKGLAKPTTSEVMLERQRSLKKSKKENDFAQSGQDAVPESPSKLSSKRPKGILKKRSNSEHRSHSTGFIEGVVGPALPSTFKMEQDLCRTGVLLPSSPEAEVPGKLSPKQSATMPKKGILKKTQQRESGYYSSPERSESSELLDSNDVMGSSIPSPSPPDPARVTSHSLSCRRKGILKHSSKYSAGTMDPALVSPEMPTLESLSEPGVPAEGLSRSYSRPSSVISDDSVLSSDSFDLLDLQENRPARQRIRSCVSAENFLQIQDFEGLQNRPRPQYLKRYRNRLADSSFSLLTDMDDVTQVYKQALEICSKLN
The settings on record: at 0.1 µM.

For assay [3], the target named is T1, NUAK family SNF1-like kinase 1 (Homo sapiens). The conditions noted are these: at 1 µM.
For assay [4], the target named is T2, Serine/threonine-protein kinase BRSK1 (Homo sapiens) (UniProt Q8TDC3).
T2 sequence (whole entry): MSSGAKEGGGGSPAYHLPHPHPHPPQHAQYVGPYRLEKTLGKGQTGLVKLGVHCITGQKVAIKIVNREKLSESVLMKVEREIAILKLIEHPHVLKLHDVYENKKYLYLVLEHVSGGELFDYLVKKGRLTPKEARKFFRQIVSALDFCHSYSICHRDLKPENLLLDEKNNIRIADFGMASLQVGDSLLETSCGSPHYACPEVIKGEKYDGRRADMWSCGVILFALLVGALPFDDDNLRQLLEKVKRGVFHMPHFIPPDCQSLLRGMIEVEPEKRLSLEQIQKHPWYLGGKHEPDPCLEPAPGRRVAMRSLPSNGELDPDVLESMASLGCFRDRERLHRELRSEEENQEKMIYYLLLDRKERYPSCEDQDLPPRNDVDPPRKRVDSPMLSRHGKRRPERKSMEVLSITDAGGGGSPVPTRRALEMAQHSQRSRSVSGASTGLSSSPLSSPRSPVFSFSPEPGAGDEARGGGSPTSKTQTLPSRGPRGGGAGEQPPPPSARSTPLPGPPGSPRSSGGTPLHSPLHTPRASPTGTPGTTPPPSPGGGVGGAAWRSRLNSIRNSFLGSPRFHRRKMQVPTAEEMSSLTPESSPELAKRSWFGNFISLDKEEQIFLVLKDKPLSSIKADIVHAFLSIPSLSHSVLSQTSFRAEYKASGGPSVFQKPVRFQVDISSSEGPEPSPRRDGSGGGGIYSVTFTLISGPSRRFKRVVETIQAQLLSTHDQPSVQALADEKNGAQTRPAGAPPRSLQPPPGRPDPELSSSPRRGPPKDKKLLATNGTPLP
The settings on record: at 0.1 µM.

For assay [5], the target named is T2, Serine/threonine-protein kinase BRSK1 (Homo sapiens). The conditions noted are these: at 1 µM.
In assay [6] the target is T3, Serine/threonine-protein kinase BRSK2 (Homo sapiens) (UniProt Q8IWQ3).
T3 sequence (whole entry): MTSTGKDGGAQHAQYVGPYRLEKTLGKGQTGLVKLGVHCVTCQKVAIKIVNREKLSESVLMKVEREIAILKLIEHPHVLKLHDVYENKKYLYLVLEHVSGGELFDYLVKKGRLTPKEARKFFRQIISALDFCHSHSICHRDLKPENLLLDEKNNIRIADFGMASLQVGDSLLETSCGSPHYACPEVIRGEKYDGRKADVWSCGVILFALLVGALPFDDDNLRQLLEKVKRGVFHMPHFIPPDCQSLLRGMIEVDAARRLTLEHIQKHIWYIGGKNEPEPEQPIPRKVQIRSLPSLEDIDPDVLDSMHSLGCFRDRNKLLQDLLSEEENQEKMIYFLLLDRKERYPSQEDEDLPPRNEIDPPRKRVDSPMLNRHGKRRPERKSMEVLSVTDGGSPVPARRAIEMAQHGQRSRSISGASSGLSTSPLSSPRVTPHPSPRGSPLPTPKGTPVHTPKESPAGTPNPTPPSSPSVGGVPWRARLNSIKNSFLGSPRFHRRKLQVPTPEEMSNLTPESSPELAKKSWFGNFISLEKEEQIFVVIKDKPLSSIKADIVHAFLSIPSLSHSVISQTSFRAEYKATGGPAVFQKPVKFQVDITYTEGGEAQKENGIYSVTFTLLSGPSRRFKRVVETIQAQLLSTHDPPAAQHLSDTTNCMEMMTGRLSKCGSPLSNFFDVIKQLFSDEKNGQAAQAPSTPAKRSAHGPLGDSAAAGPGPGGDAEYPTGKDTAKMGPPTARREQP
The settings on record: at 0.1 µM.

In assay [7] the target is T3, Serine/threonine-protein kinase BRSK2 (Homo sapiens). The conditions noted are these: at 1 µM.
Assay [8] has as its target Calcium/calmodulin-dependent protein kinase type 1D (Homo sapiens) (UniProt Q8IU85). The settings on record: at 0.1 µM.
The target is the same in assay [9]. The conditions noted are these: at 1 µM.
Assay [10] addresses Calcium/calmodulin-dependent protein kinase type II subunit alpha (Homo sapiens) (UniProt Q9UQM7). The conditions noted are these: at 0.1 µM.
Assay [11] shares this target. The conditions noted are these: at 1 µM.
For assay [12], the target named is Calcium/calmodulin-dependent protein kinase type II subunit delta (Homo sapiens) (UniProt Q13557). The conditions noted are these: at 0.1 µM.
Sequence of Calcium/calmodulin-dependent protein kinase type II subunit delta (Homo sapiens) (Q13557 whole entry): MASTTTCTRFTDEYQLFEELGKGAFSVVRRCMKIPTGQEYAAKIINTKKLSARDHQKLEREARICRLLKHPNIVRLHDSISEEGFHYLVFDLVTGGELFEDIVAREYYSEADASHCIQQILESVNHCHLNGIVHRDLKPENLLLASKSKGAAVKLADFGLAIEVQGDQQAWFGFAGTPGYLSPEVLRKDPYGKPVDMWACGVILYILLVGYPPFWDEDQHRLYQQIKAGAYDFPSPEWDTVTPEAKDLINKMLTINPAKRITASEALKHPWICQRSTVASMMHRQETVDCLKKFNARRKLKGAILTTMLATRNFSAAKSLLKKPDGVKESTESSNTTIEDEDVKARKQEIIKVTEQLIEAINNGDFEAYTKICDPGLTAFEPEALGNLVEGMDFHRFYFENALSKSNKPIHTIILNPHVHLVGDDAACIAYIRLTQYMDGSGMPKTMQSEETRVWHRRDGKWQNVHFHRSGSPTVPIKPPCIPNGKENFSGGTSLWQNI
Assay [13] has the same target. The conditions noted are these: at 1 µM.
Assay [14] has as its target T4, Calcium/calmodulin-dependent protein kinase type IV (Homo sapiens) (UniProt Q16566).
T4 sequence (whole entry): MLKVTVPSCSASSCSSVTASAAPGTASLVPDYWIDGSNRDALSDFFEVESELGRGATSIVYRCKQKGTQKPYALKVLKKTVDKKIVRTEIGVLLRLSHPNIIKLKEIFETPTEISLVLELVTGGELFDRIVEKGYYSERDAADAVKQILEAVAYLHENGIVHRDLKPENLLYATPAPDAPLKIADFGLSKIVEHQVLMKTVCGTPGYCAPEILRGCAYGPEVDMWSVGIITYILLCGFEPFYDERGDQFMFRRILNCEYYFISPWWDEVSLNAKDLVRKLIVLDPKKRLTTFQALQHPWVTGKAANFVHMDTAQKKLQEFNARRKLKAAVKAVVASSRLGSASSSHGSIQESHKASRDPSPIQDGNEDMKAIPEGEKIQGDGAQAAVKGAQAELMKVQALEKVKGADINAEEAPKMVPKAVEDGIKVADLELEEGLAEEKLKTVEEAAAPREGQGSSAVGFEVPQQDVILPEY
The conditions noted are these: at 0.1 µM.

For assay [15], the target named is T4, Calcium/calmodulin-dependent protein kinase type IV (Homo sapiens). The settings on record: at 1 µM.
Assay [16] addresses T5, Serine/threonine-protein kinase Chk1 (Homo sapiens) (UniProt O14757).
T5 sequence (whole entry): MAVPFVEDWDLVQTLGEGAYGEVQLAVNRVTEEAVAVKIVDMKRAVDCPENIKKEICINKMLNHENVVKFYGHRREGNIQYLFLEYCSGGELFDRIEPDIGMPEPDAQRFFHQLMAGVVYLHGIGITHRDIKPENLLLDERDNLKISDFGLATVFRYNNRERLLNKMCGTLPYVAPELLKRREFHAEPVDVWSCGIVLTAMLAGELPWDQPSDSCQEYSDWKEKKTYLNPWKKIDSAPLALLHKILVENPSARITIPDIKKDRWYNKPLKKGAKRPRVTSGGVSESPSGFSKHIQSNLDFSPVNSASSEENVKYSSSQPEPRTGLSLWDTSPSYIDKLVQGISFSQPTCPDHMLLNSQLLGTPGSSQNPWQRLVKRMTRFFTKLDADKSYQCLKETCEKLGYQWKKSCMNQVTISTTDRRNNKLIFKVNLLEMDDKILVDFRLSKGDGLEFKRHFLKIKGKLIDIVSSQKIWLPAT
The conditions noted are these: at 0.1 µM.

The target of assay [17] is T5, Serine/threonine-protein kinase Chk1 (Homo sapiens). The settings on record: at 1 µM.
Assay [18] deals with Serine/threonine-protein kinase Chk2 (Homo sapiens) (UniProt O96017). The settings on record: at 0.1 µM.
Sequence of Serine/threonine-protein kinase Chk2 (Homo sapiens) (O96017 whole entry): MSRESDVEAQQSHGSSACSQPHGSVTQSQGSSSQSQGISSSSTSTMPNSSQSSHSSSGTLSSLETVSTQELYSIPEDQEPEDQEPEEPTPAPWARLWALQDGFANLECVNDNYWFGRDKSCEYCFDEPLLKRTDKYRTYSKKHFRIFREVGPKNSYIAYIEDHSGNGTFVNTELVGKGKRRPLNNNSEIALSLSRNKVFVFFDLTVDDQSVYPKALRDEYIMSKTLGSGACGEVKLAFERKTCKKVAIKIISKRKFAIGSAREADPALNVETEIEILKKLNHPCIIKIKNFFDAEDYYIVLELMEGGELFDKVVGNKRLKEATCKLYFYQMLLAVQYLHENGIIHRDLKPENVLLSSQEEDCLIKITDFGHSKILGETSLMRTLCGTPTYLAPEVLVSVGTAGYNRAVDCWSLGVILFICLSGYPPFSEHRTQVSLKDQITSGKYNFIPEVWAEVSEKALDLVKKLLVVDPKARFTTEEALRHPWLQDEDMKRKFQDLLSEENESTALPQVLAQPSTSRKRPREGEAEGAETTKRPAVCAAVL
Assay [19] has the same target. The settings on record: at 1 µM.
For assay [20], the target named is Death-associated protein kinase 1 (Homo sapiens) (UniProt P53355). The conditions noted are these: at 0.1 µM.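 Note: reported figure is the mean inhibition of DAPK1.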
Sequence of Death-associated protein kinase 1 (Homo sapiens) (P53355 whole entry, looked up): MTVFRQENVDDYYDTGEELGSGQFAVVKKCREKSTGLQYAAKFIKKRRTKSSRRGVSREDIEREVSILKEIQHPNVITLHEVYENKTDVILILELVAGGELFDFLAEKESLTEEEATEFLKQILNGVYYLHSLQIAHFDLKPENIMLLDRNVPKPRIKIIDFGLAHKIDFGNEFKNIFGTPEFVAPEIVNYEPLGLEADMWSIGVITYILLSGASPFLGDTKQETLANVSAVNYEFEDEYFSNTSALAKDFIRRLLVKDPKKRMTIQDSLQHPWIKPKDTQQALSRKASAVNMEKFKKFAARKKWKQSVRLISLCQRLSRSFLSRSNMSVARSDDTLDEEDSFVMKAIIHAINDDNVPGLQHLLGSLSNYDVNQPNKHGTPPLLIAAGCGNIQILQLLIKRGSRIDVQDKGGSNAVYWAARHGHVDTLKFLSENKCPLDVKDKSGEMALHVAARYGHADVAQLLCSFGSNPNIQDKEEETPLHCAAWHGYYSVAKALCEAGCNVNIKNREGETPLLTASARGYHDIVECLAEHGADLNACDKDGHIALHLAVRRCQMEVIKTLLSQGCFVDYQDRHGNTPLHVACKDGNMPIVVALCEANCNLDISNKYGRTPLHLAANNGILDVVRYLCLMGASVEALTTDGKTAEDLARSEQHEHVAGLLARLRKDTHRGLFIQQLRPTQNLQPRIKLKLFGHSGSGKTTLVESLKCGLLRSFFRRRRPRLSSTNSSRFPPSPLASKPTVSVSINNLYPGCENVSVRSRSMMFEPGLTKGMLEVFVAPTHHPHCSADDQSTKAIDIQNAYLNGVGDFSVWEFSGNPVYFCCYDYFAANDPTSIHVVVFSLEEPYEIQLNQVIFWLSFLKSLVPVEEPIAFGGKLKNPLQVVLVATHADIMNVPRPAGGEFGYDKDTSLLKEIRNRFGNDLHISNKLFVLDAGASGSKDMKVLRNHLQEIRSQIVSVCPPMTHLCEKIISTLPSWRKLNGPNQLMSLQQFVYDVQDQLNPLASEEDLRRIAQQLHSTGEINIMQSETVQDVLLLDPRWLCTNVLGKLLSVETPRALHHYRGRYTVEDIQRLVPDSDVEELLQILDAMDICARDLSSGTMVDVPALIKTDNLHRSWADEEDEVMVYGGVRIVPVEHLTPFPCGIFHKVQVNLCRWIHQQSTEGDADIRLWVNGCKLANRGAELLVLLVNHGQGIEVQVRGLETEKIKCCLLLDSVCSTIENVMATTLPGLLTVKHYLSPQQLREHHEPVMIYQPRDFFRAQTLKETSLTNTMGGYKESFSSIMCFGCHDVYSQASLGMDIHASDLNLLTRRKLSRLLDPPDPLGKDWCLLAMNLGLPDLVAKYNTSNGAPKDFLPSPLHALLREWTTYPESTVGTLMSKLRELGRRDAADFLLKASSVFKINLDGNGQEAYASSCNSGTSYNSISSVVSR

Sequence of 5'-AMP-activated protein kinase catalytic subunit alpha-2 (Homo sapiens) (P54646 whole entry, looked up): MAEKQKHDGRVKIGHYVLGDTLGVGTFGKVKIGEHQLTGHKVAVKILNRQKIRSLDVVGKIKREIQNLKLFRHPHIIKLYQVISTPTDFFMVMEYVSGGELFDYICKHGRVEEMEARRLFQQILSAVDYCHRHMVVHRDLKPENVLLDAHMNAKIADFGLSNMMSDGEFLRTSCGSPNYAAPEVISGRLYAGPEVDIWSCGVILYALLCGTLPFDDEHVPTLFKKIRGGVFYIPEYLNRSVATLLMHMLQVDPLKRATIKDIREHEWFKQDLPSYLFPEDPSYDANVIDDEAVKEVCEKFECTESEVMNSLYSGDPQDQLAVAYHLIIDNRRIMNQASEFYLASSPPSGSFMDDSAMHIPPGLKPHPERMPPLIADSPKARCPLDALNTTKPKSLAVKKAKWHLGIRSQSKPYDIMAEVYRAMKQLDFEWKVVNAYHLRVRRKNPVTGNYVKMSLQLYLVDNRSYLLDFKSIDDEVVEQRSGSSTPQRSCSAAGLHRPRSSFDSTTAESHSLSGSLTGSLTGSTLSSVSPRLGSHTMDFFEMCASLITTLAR
Sequence of Calcium/calmodulin-dependent protein kinase type II subunit alpha (Homo sapiens) (Q9UQM7 whole entry): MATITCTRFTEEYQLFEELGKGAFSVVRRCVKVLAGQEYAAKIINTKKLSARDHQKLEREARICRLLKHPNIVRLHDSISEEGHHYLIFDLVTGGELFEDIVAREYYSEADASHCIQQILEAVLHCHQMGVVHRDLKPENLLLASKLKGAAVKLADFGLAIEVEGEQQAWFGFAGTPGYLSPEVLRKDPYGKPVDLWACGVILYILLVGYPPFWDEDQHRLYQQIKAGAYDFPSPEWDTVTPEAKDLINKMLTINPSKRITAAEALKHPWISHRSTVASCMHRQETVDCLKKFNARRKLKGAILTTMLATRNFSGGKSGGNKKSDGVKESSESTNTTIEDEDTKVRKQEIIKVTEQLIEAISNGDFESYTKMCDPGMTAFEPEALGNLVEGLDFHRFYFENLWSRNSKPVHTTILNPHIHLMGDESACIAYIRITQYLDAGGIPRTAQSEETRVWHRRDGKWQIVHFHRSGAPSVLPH
Sequence of Calcium/calmodulin-dependent protein kinase type 1D (Homo sapiens) (Q8IU85 whole entry, looked up): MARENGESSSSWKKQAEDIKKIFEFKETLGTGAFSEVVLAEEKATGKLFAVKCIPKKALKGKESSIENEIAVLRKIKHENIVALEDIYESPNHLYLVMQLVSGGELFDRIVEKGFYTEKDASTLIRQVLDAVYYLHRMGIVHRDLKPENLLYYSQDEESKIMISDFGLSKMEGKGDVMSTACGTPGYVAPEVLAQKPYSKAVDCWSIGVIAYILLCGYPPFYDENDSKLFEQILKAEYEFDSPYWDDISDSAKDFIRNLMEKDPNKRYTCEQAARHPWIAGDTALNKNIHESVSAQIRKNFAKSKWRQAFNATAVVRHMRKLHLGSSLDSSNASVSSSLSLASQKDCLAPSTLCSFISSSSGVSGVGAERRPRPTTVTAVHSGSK

As usually defined, the inhibition is the change of the read-out against control, counted positive when it falls. As to `COc1cc2ncn(-c3cc(OCCc4ccccc4)c(C(N)=O)s3)c2cc1OC`, the inhibition was 1.32% in assay [1]; 1.92% in [2]; 9.13% in [3]; 41.5% in assay [4]; 76.9% in assay [5]; 58.3% in assay [6]. For the same compound, the inhibition in assay [7] amounted to 80.3%; in assay [8], 0.21%; in assay [9], 1.85%; in [10], 1.3%; in assay [11], 2.38%; in assay [12], 2.83%. Further, the inhibition in [13] is 3.66%; in [14] it was 1.62%; in [15] it was 0.6%; in assay [16] it was 1.61%; in assay [17] it was 7.39%; in [18], 1.58%. Besides, the inhibition in assay [19] worked out at 4.01%; in assay [20] it was 2.25%.

Regarding `FC(F)(F)c1cccc(Nc2nccc(-c3cnn4nc(-c5ccccc5)ccc34)n2)c1`, the inhibition is 2.89% in assay [1]; -0.22% in assay [2]; 4.2% in assay [3]; -0.11% in assay [4]; 4.72% in assay [5]; 1.87% in assay [6]. Besides, the inhibition in assay [7] is 2.68%; in assay [8], 0.17%; in assay [9], 0.28%; in assay [10], 0.97%; in assay [11], -0.96%; in assay [12] it was 0.96%. Also, the inhibition is -1.12% in [13]; 1.79% in assay [14]; -1.25% in assay [15]; 3.93% in assay [16]; 1.39% in [17]; 0.57% in [18]. The results for the inhibition in assay [19] and in [20] were 1.27% and 3.36%, respectively.

On to `N#Cc1ccc(Oc2nccc(-c3c(-c4ccc(F)cc4)ncn3C3CCNCC3)n2)cc1`, for which the inhibition in [1] was 3.23%; in assay [2], -1.37%; in assay [3], 0.67%; in [4], -2.05%; in assay [5], 0.23%; in assay [6], 0.71%. Besides, the inhibition in assay [7] is 2.75%; in assay [8] it was 0.44%; in assay [9] it was 0.96%; in assay [10], 2.95%; in [11], 0.01%; in assay [12] it was 3.46%. Moreover, the inhibition is 5.08% in assay [13]; -1.84% in assay [14]; 6.38% in assay [15]; 1.81% in assay [16]; -0.27% in assay [17]; 4.28% in assay [18]. Moreover, the figures for the inhibition in assay [19] and in assay [20] were 4.2% and 2.55%, respectively.

For the compound `O=C(Nc1n[nH]c2cc(-c3ccccc3)ccc12)C1CC1`, the inhibition was 7.53% in [1]; 4.99% in assay [2]; 2.6% in assay [3]; 4.46% in assay [4]; 21% in [5]; 3.64% in assay [6]. Moreover, the inhibition was 19.7% in [7]; 0.34% in assay [8]; -0.38% in [9]; 3.14% in assay [10]; 2.25% in assay [11]; 3.79% in assay [12]. For the same compound, the inhibition was 3.53% in assay [13]; -1.93% in assay [14]; -1.21% in assay [15]; 2.36% in assay [16]; 5.48% in [17]; 2.81% in assay [18]. The inhibition amounted to 3.79% in [19] and 5.91% in [20].
